As a reminder, the AC50 is the midpoint of the concentration-response curve, whichever way the signal moves.

Structures are written as SMILES. Values joined by “and” are separate entries in the source; they are usually repeats but may differ in a detail not shown here. Equal entries are not always repeated. Inconclusive results are not listed. Active and inactive are the calls of the source. Rule for the calls, unless noted: active = hit-call score of the fitted dose curve at least 0.9, where 1 is the maximum; inactive = score below 0.9.

Read-out in assay [1]: Secreted IgG (sIgG), gene 3500
Description: BSK_BT_sIgG: BioMAP Diversity Plus: BT Assay for Secreted IgG (sIgG) Biomarker Activity (AID 2284226). Conditions: primary human B cells with PBMC. A digest of the protocol:
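ELISA quantitation of secreted IgG from human B cells co-cultured with PBMC, sampled 24 h post-dosing. Values fitted relative to DMSO vehicle as baseline, positive fitting direction.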

Assay [2] in a line: BSK_BT_Bcell_Proliferation: Viability Assessment in the BioMAP Diversity Plus: BT Assay for B cell Proliferation (AID 2284227). The conditions noted are these: primary human B cells with PBMC. Summed up: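 SRB-based protein staining (0.1% SRB after 10% TCA fixation, 560 nm) quantifies proliferation in human B cells co-cultured with PBMC, 72 h post-dosing, with signal gain scored relative to DMSO negative control.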

Read-out in assay [3]: Interleukin 6 (IL6), IL6 (gene 3569)
Kind of assay: BSK_BT_xIL6: BioMAP Diversity Plus: BT Assay for Interleukin 6 (IL6) Biomarker Activity (AID 2284228). The conditions noted are these: primary human B cells with PBMC. Summed up:
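Readout: secreted IL-6 via Luminex xMAP multiplex, 24 h post-dosing. System: primary human B cells co-cultured with PBMC. Signal change scored relative to DMSO vehicle, positive fitting direction.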

Read-out in assay [4]: Interleukin 17A (IL17A), IL17A (gene 3605)
Description: BSK_BT_xIL17A: BioMAP Diversity Plus: BT Assay for Interleukin 17A (IL17A) Biomarker Activity (AID 2284229). The conditions noted are these: primary human B cells with PBMC. Summed up: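 Luminex xMAP readout of secreted IL-17A; human B cell + PBMC co-culture; 24 h post-dose; positive-direction fit vs DMSO negative control.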

Read-out in assay [5]: Vascular cell adhesion molecule 1 (VCAM1), VCAM1 (gene 7412)
Description: BSK_MyoF_VCAM1: BioMAP Diversity Plus: MyoF Assay for Vascular cell adhesion molecule 1 (VCAM1) Biomarker Activity (AID 2284231). Conditions: primary human lung fibroblasts. A digest of the protocol: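 MyoF system, lung fibroblasts; 24 h post-dose; VCAM-1 by ELISA; gain-of-signal fit vs DMSO baseline.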

A short description of assay [6]: TAMU_PeakParms_SingleDonor1434_Chronotropy: Texas A&M University (TAMU) 1.5-hr Human Induced Pluripotent Stem Cell (iPSC)-derived Cardiomyocytes Calcium (Ca+2) Flux Assay for Cardiotoxicity: Chronotropy (changes in peak frequency) (AID 2284217). Conditions: actives raise or lower the signal. A digest of the protocol:
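Beat frequency of single-donor iPSC cardiomyocytes was recorded through a calcium-sensitive dye 1.5 hours after exposure to four concentrations up to 100 uM. An EC05 point of departure was derived.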

A short description of assay [7]: TAMU_HCS_1.5hr_SingleDonor1434_Cytotoxicity: Cytotoxicity Assessment using High-content Screening (HCS) Fluorescent Imaging for the Texas A&M University (TAMU) 1.5-hr Human Induced Pluripotent Stem Cell (iPSC)-derived Cardiotoxicity Assay (AID 2284234; active = hit-call score of the fitted dose curve at least 0.9, where 1 is the maximum). Summed up:
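Nuclear counts from Hoechst 33342 imaging define cytotoxicity here, with EC10 (10% cell-count loss relative to DMSO) as point of departure. iPSC cardiomyocytes received 0.2-100 uM test chemical in 0.5% DMSO for 1.5 h at 37 C.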

Assay [8] is described as follows: CCTE_Mundy_HCI_Cortical_NOG_NeuriteCount: CCTE's Neurite Outgrowth Assay in rat cortical cells for Neurite Count, Mundy Lab (AID 2284212).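 Note: cells fixed about two days after chemical exposure began.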 Summed up: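 Rat cortical primary cells; compound added 2 h post-plating, 1/10 dilution of working solution. Anti-betaIII-tubulin/AF488 ICC; ArrayScan neurite count vs DMSO.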
Assay [9] is described as follows: CCTE_Mundy_HCI_Cortical_NOG_NeuriteLength: CCTE's Neurite Outgrowth Assay in rat cortical cells for Neurite Length, Mundy Lab (AID 2284213).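 Note: neurites imaged about 48 to 50 h after chemical exposure began.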 Summed up:
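First, rat primary cortical cells were plated and, 2 h later, given test chemical as a 1/10 dilution. Finally, βIII-tubulin immunostaining enabled automated imaging of neurite length.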

Assay [10] is described as follows: CCTE_Mundy_HCI_Cortical_Synap_Neur_Matur_NeuriteLength: CCTE's Synaptogenesis and Neurite Maturation Assay in rat cortical cells for Neurite Length, Mundy Lab (AID 2284214). Summed up:
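Neurite length quantified by automated high-content imaging of MAP2, synaptophysin and Hoechst staining. Rat cortical cells received chemical from DIV 7 to DIV 12 […], glial growth arrested by AraC at DIV 5; DMSO baseline.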

The nature of assay [11]: CCTE_Mundy_HCI_Cortical_Synap_Neur_Matur_NeuriteSpotCountPerNeuron: CCTE's Synaptogenesis and Neurite Maturation Assay in rat cortical cells for Neurite Spot Count per Neuron Count, Mundy Lab (AID 2284215). A digest of the protocol: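 Read-out: neurite-associated synaptophysin puncta per neuron, imaged by high-content analysis after MAP2, synaptophysin and Hoechst staining. Rat primary cortical cultures, dosed DIV 7 through DIV 12; DMSO served as baseline.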

Assay [12] is described as follows: CCTE_Mundy_HCI_Cortical_Synap_Neur_Matur_SynapseCount: CCTE's Synaptogenesis and Neurite Maturation Assay in rat cortical cells for Synapse Count, Mundy Lab (AID 2284218). A digest of the protocol:
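High-content imaging of synaptophysin puncta per MAP2-positive neuron (Hoechst nuclei) in rat cortical cells exposed DIV 7–12 after glial arrest with AraC at DIV 5; decrease relative to DMSO scored.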

The nature of assay [13]: CCTE_Mundy_HCI_Cortical_Synap_Neur_Matur_NeuriteCount: CCTE's Synaptogenesis and Neurite Maturation Assay in rat cortical cells for Neurite Count, Mundy Lab (AID 2284222). Summed up: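 Chemical exposure runs DIV 7–12 in rat cortical cultures, glia suppressed by AraC at DIV 5; measurement is at DIV 12. Imaging-derived neurite counts are fitted against DMSO baseline.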
Assay [14] is described as follows: CCTE_Mundy_HCI_Cortical_Synap_Neur_Matur_CellBodySpotCount: CCTE's Synaptogenesis and Neurite Maturation Assay in rat cortical cells for Cell Body Spot Count, Mundy Lab (AID 2284223). Summed up: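 Read-out: cell body-associated synaptophysin puncta per neuron, imaged after MAP2, synaptophysin and Hoechst staining. Rat cortical cells, AraC DIV 5, chemical dosing DIV 7, fixation DIV 12. Activity fitted in positive direction relative to DMSO baseline.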

Assay [15] can be described thus: CCTE_Mundy_HCI_hNP1_Pro_ResponderAvgInten: CCTE's Proliferation Assay in human neuroprogenitor cells, Mundy Lab (AID 2284224; active = hit-call score of the fitted dose curve at least 0.9, where 1 is the maximum;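 note: human neural progenitor cells hNP1 derived from WA09 embryonic stem cells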). Summed up: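 Proliferation read as average intensity of BrdU-positive cells, imaged at 26.25 h post-dosing: chemical exposure started after 40–44 h culture, BrdU during final 4 h, paraformaldehyde fixation. Positive-direction fit relative to DMSO.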

Assay [16] is described as follows: UKN4_HCS_LUHMES_cell_viability: Viability Assessment in the University of Konstanz (UKN) Leist Lab Neurite Outgrowth Assay in human LUHMES cells (UKN4) (AID 2284232). Summed up: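 Viability was read by high-content imaging of calcein-AM/H-33342-stained cells after 24 h toxicant exposure, staining included. Cells: human LUHMES on day 2 of dopaminergic differentiation, dosed shortly after attachment; DMSO baseline, bidirectional curve fitting.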

Assay [17] in a line: UKN2_HCS_IMR90_cell_viability: Viability Assessment in the University of Konstanz (UKN) Leist Lab Neural Crest Cell Migration Assay in human induced IMR90 Pluripotent Stem Cells (UKN2) (AID 2284233).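 Note: cells exposed to compound for 24 h after a 24 h migration phase.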 A digest of the protocol: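 Viability read as calcein-AM fluorescence by high-content imaging, Hoechst co-stain, 30 min. Human iPSC (IMR90) neural crest cells had migrated 24 h into stopper-defined gaps before 24 h chemical exposure. Fitted bidirectionally relative to DMSO.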

As to `O=C(O)C(F)(F)C(F)(F)C(F)(F)C(F)(F)C(F)(F)C(F)(F)C(F)(F)C(F)(F)C(F)(F)C(F)(F)F`, the result in assay [1], in assay [2], in [3] and in assay [4] was inactive. The AC50 in assay [5] was 4.85 µM (active) and 4.92 µM (active).
In the case of `ClC(Cl)=C(Cl)C(Cl)=C(Cl)Cl`, the result in assay [6], in [1], in assay [4], in assay [5] and in assay [7] was inactive. Besides, the AC50 in [2] is 14.2 µM (active); in [3] it was 11.8 µM (active).
Regarding `O=C1C2(Cl)C3(Cl)C4(Cl)C(Cl)(Cl)C5(Cl)C3(Cl)C1(Cl)C5(Cl)C24Cl` (stereo unspecified), the AC50 was 22.7 µM (active) in assay [8]; 16.7 µM (active) in assay [9]; 21.5 µM (active) in [10]; 20.7 µM (active) in assay [11]; 19.3 µM (active) in [12]; 24.1 µM (active) in assay [13]. Further, the AC50 in assay [14] is 9.8 µM (active); in assay [15], 21.7 µM (active); in assay [16], 7.53 µM (active); in assay [17], 3.06 µM (active).
Take `Oc1cccc2cccnc12`: the outcome in assay [6] and in [7] was inactive.
Consider `CC1(C)Cc2cccc(O)c2O1`, for which the outcome in assay [1], in assay [2], in assay [3], in assay [4] and in assay [5] was inactive.
As for `Nc1cccc2ccccc12`, the result in assay [1], in [3], in [4] and in assay [5] was inactive. The half-maximal activity concentration (AC50) in assay [2] is 20 µM (active).
In the case of `Oc1c(I)cc(I)cc1I`, the outcome in assay [1], in assay [2], in [3] and in assay [4] was inactive. For the same molecule, the AC50 in assay [5] is 8.17 µM (active).
Consider `CC(C)(C)c1cc(O)ccc1O`, for which the outcome in [6] was inactive. Further, the concentration at half-maximal activity (AC50) in assay [7] is 50 µM (active).
Regarding `COc1cc(OC)nc(NC(=O)NS(=O)(=O)c2ncccc2C(=O)N(C)C)n1`, the result in assay [1], in assay [2], in [3], in [4] and in assay [5] was inactive.
For `BrCCBr`, the outcome in [1], in assay [2], in [3], in assay [4] and in assay [5] was inactive.
Take `O=S(=O)(c1ccc(Cl)cc1)c1ccc(Cl)cc1`: the result in assay [1], in assay [2], in assay [3], in [4] and in assay [5] was inactive.
